Key:
Assay in all cases: PBM binding z-score (relative to random genomic background probes); higher = stronger binding; sequences stand for … in GC…GCGATTGACAGCGTAGAATGAAGG
[1] = tested on: RARb homodimer (NR concentration 270 nM)
Method in brief: (§1)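 Scanned fluorescence from custom Agilent 4×180K protein-binding microarrays was regression-normalized. Binding z-scores use random background probes as reference. Ligand-free nuclear receptor dimers were incubated on the arrays for 1 h and detected with antibodies against each partner (one per run).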

[2] = tested on: RARg:RXRa (NR concentration 270 nM, RXRa partner concentration 90 nM)
Method in brief: as §1

[3] = tested on: RARg homodimer (NR concentration 270 nM)
Method in brief: as §1

[4] = tested on: RXRa DBDmut IVT, anti-RXR (DBD mutation: RXRa K156A/R161A, NR concentration 90 nM)
Method in brief: as §1

[5] = tested on: RXRa homodimer (NR concentration 180 nM)
Method in brief: as §1

[6] = tested on: THRa:RXRa (NR concentration 90 nM, RXRa partner concentration 90 nM)
Method in brief: as §1

[7] = tested on: THRa homodimer (NR concentration 90 nM)
Method in brief: as §1

[8] = tested on: VDR:RXRa (NR concentration 270 nM, RXRa partner concentration 90 nM)
Method in brief: as §1

[9] = tested on: VDR homodimer (NR concentration 270 nM)
Method in brief: as §1

Row | Sequence | PBM binding z-score [1] | PBM binding z-score [2] | PBM binding z-score [3] | PBM binding z-score [4] | PBM binding z-score [5] | PBM binding z-score [6] | PBM binding z-score [7] | PBM binding z-score [8] | PBM binding z-score [9]
1 | TAGCGTAGGTCATTGGGCCAGTATAGTACGCATC | 2.8 | 3.98 | 4.08 | 0.868 | 3.6 | 2.08 | -0.396 | 2.41 | 0.725
2 | CCTACTCGGCCACGAAAGGTCATTGATTCAGTGA | 4.79 | 4.8 | 4.78 | 0.99 | 5.02 | 3.53 | 1.03 | 4.1 | 2.62
3 | CTACCAAGGTGAACAAGGTCGTTGAATACTATTC | 2.13 | 1.97 | 1.95 | 1.24 | 1.98 | 3.25 | 1.83 | 5.99 | 2.1
4 | CTCGAAAGGTCGTGCTCAGGCGAGTATACCAAAC | 2.65 | 4.35 | 3.64 | 1.3 | 4.75 | 2.88 | -0.037 | 2.96 | 0.812
5 | CCTATTAGTTGGCCATAAGGGCAACCGAAGCTCG | 1.46 | 0.564 | 0.624 | 0.223 | 0.155 | 1.3 | 0.895 | 0.196 | 0.172
6 | CGTCAAAGTTCAACTAAGCTAACGTAAAGCACGC | 4.31 | 5.83 | 6.59 | 4.75 | 5.2 | 2.48 | 0.187 | 4.35 | 3.66
7 | ATATGTAGGTGATCGGGTCATTCAGTTTGCGCAT | 2.55 | 2.48 | 1.78 | 1.09 | 2.44 | 2.91 | 2.14 | 4.74 | 3.46
8 | ATCTCTAGGTAAAGTTCAGTCAAAGATCGATAGA | 2.8 | 2.17 | 2.39 | 1.6 | 1.35 | 1.46 | 0.288 | 1.96 | 2.11
9 | ACTAGCAGGCCAAGTTAGGGTCACTCAAACAAAG | 3.53 | 4.02 | 2.89 | -0.159 | 3.35 | 4.14 | 2.34 | 3.15 | 1.18
10 | TCGAGCAGGTTAGTCGGGGCATTCAGCCAACATA | 0.497 | -0.142 | -0.25 | -0.118 | -0.199 | 1.21 | -0.236 | 2.09 | 0.432
11 | ATCTCTATGTAAAGTTCAGTGAAAGATCGATAGA | 2.23 | 2.06 | 2.29 | 1.3 | 1.08 | 0.757 | -0.304 | 1.26 | 2.03
12 | TGAATGTGGTTATAAGATCAGGGAACGTTGCAAA | 0.38 | 0.101 | 0.404 | -0.35 | 0.0364 | 0.133 | 0.0859 | 0.157 | 0.37
13 | TCTCGGAGGACACGAAAGGTCAGAGCCCGACATC | 4.82 | 4.91 | 5.5 | 0.988 | 3.95 | 3.67 | 1.25 | 3.26 | 1.26
14 | TCTAGTTGGTCACGGAGGTCACACTCGACGGGTA | 4.42 | 4.61 | 4.99 | 1.2 | 4.54 | 3.59 | 2.56 | 5.86 | 2.99
15 | ACTCGGAGGACAAAGGCCAGAGCTACGCCAGTGA | 0.873 | 0.907 | 1.26 | 0.472 | -0.212 | 0.389 | -0.475 | -0.667 | -0.537
16 | TCTTGTAGATCGACAGGAGGTTAAGAAAGATCGA | 0.302 | 0.34 | 0.0753 | 0.223 | 0.86 | 0.713 | -0.764 | 0.501 | -0.181
17 | GGAACGAGGGCAATCGAGTTGATAGCATGGCGAT | 0.554 | 1.14 | 1.22 | 1.84 | 0.638 | 2.64 | -0.649 | 3.11 | 1.87
18 | CTGACTGGGGCAAAGGTTACCATACTCAGTACGA | 2.6 | 3.83 | 2.21 | 0.587 | 4.06 | 2.08 | 0.233 | 2.07 | 0.376

Row | Sequence | PBM binding z-score [1] | PBM binding z-score [2] | PBM binding z-score [3] | PBM binding z-score [4] | PBM binding z-score [5] | PBM binding z-score [6] | PBM binding z-score [7] | PBM binding z-score [8] | PBM binding z-score [9]
19 | TCATATAGGTAATACAGGTGAAAGTAGGCATCTA | 0.649 | 0.714 | 0.742 | 1.81 | 1.2 | 1.05 | 0.429 | 1.41 | 0.305
20 | AGTCAAAGTTCGGGACGAGGTAACGTAAAGCACG | 0.989 | 2.06 | 1.49 | 0.847 | 1.07 | 2.89 | 1.13 | 0.784 | 0.532
21 | ATCGAAAGGTAGACGAGGTGAGTATACACCGTTT | 0.107 | 0.927 | 0.758 | -0.531 | 0.582 | 2.01 | 0.239 | 0.452 | -0.467
22 | CAAACCAGGTCAAGGTCAAAGTCGGTTTGTGCCA | 5.11 | 6.13 | 6.35 | 3.39 | 6.52 | 4.77 | 4.35 | 5.66 | 4.97
23 | TCTAGTTGGTCACAGGTCACACACTCGAAATGCG | 3.55 | 3.75 | 3.33 | 1.62 | 3.83 | 2.96 | 1.97 | 2.95 | 1.7
24 | ATATGTAGGTTACATCCGGGTGATTCAGGCTATG | 0.887 | 1.19 | 1.11 | 0.378 | 1.27 | 2.07 | 0.9 | 0.753 | 0.101
25 | CCGACTGGGGCAAAAGTTACCATACTCAGTACGA | 0.168 | 0.333 | 0.253 | 0.584 | 0.278 | -0.144 | -0.251 | -0.267 | -0.248
26 | ACTTACGGGTCAACGAGGTTATGGCACGCGTATA | 3.9 | 5.75 | 5.68 | 2.65 | 6.57 | 4.04 | 1.32 | 7.66 | 3.94
27 | TCTTGTAGATCAGCCGGTTAAGAAAGCTGGCCAA | -0.307 | -0.542 | -0.822 | 0.73 | -0.222 | -0.482 | -0.883 | -0.00365 | -0.659
28 | CTACCAAGGTGAAAAAGGTCGTTGATTACTATTC | 2.39 | 2.01 | 1.33 | 1.01 | 2.21 | 2.42 | 0.518 | 4.09 | 1.4
29 | AGTCAAAGTTCAGGACGTGGTAACGTAAAGCACG | 3.13 | 4.04 | 4.85 | 2.76 | 2.67 | 2.37 | 0.614 | 2.12 | 1.49
30 | CGAAATAGGTCATCCAGGACAGTGAATACATTGA | 3.71 | 5.08 | 4.84 | 2.26 | 4.96 | 3.96 | 1.19 | 5.63 | 1.92
31 | ACTCGAAGGACAAAGGTCAGAGCTACGCCAGTGA | 4.53 | 5.85 | 4.94 | 0.729 | 4.69 | 3.02 | 0.499 | 2.96 | 0.565
32 | AGAACGAAGGCAATGAGTTGATAGCACGGGTGGC | -1.03 | -0.228 | -0.122 | -0.299 | -0.105 | -0.732 | -1.11 | 0.485 | -0.223
33 | ACTAGCAGGCCAAGTTTGCGTCACTCAAACAAAG | 0.00722 | -0.201 | -0.0389 | 0.079 | -0.299 | -0.253 | -0.635 | -0.321 | 0.0311
34 | TCGAGTAGGTTGGGGGCATTCAGAATGGCGTCGA | 1.42 | 1.32 | 0.732 | 1.74 | 1.57 | 2.11 | 1.52 | 2.65 | 3.27
35 | CGTCAAAGTTCAACGTAACGTAACAGAAAGCAGC | 3.83 | 5.52 | 5.97 | 4.56 | 4.19 | 1.78 | -0.366 | 3.97 | 3.03
36 | TCTCGGAGGACACGACAGGTCAGAGCTCGACATC | 2.87 | 2.35 | 3.16 | 0.685 | 1.41 | 2.96 | 1.04 | 0.875 | 0.677

From the supplement of paper PMC6555819
